# Results reported in PubChem BioAssay.
# A number with no mark means an inactive call. For some assays here: Measured potencies and affinities stand elsewhere. Activity calls are given as the source filed them. Unless noted, no rule for the calls is given here.
# What was measured:
# [1] = antimalarial activity against Dd2 strain (AID 2302;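 active = growth inhibition above 50% at the single 2 µM test dose, taken to imply half-maximal potency below 2 µM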;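 also: 0% = DMSO untreated growth and 100% = chloroquine plus artemisinin killed control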); details: P. falciparum Dd2 in RBCs, LDH growth readout, 72 h; at 2 µM; stronger effect = higher value
# [2] = human hepatoma cell viability loss – ATP luminescence, cytotoxicity control for P. falciparum antimalarial project, primary screen (AID 2303;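 active = inhibition above 50%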;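 also: 0% = DMSO wells and 100% = digitonin-killed cells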); details: HepG2 viability, 24-48 h, at 10 µM, stronger effect = higher value
# [3] = target: L-lactate dehydrogenase (Plasmodium falciparum (isolate CDC / Honduras)) (UniProt Q27743); experiment: PfLDH activity inhibition – cell lysate, 3D7 strain, counter-screen for P. falciparum growth inhibition project (AID 2304);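 also: 0% = vehicle and 100% = reference inhibitor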; details: P. falciparum 3D7 crude extract, LDH APAD/NBT absorbance; at 2 µM; stronger effect = higher value
# [4] = inhibition of 3D7 malaria parasite growth – strain 3D7 (AID 2306);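 also: 0% = DMSO wells and 100% = chloroquine plus artemisinin control wells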; details: P. falciparum 3D7 erythrocytic growth, LDH absorbance, 72 h; at 2 µM; stronger effect = higher value
# [5] = target: Calcium-dependent protein kinase 1 (Plasmodium falciparum (isolate 3D7)) (UniProt P62344); experiment: PfCDPK1 kinase inhibitors, biochemical, TCAMS library (AID 1159585; cut-off not given, nearly all actives have IC50 up to about 0.98 µM;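 also: inhibitors leave more ATP so luminescence rises with inhibition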); details: recombinant PfCDPK1, Kinase-Glo ATP depletion luminescence
# [6] = target: Plasmodium falciparum protein kinase 6 (PK6, PF3D7_1337100) (UniProt Q8IDW1); experiment: PfPK6 kinase inhibitors, biochemical, TCAMS library (AID 1159586); details: recombinant PfPK6, Kinase-Glo ATP depletion luminescence
# [7] = target: Protein kinase 7 (PK7), Plasmodium falciparum 3D7 (PF3D7_0213400) (UniProt Q7YTF7); experiment: inhibition of Plasmodium PK7 catalytic activity – biochemical, TCAMS antimalarial set, Kinase-Glo luminescence (AID 1159587); details: recombinant PfPK7, Kinase-Glo ATP depletion luminescence
# [8] = target: Calcium-dependent protein kinase 4 (Plasmodium falciparum (isolate 3D7)) (UniProt Q8IBS5); experiment: PfCDPK4 kinase inhibitors, biochemical, TCAMS library (AID 1159588; cut-off not given, nearly all actives have IC50 up to about 0.91 µM); details: recombinant PfCDPK4, Kinase-Glo ATP depletion luminescence
# Calcium-dependent protein kinase 4 (Plasmodium falciparum (isolate 3D7)), sequence (Q8IBS5 whole entry, looked up): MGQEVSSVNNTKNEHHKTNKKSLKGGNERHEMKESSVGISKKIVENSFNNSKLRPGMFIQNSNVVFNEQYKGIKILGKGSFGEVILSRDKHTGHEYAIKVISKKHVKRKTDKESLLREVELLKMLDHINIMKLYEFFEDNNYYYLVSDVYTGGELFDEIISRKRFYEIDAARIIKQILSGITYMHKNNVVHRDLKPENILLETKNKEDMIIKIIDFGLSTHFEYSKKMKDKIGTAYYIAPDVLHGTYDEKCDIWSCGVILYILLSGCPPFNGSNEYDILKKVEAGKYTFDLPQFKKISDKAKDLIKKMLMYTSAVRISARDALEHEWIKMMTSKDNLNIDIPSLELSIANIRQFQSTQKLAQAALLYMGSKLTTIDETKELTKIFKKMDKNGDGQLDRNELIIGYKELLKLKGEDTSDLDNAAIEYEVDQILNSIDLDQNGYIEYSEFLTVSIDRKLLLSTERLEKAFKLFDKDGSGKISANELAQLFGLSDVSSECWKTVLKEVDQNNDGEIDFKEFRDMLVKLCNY
# Calcium-dependent protein kinase 1 (Plasmodium falciparum (isolate 3D7)), sequence (P62344 whole entry, looked up): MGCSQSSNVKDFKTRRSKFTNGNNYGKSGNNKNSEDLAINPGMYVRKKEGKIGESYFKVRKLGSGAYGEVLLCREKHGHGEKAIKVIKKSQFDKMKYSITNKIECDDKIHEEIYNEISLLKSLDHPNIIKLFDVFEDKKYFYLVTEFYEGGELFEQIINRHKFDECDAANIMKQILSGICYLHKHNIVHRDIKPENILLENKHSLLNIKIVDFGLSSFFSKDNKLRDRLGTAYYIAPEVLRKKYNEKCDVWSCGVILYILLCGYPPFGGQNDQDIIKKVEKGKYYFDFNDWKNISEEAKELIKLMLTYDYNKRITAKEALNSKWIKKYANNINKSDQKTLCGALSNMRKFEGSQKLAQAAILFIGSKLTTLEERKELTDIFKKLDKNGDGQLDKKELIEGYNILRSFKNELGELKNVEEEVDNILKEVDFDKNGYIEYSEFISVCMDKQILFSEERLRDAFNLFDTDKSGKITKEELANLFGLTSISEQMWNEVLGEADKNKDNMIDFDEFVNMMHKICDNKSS
# Plasmodium falciparum protein kinase 6 (PK6, PF3D7_1337100), sequence (Q8IDW1 1-305): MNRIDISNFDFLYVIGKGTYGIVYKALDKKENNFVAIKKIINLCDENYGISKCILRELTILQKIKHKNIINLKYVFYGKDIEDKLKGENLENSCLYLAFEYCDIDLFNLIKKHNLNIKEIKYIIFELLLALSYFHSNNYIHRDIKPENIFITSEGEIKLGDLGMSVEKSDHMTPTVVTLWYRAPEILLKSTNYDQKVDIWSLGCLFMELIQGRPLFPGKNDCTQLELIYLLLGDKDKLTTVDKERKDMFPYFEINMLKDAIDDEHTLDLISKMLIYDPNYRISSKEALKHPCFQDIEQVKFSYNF
# L-lactate dehydrogenase (Plasmodium falciparum (isolate CDC / Honduras)), sequence (Q27743 whole entry, looked up): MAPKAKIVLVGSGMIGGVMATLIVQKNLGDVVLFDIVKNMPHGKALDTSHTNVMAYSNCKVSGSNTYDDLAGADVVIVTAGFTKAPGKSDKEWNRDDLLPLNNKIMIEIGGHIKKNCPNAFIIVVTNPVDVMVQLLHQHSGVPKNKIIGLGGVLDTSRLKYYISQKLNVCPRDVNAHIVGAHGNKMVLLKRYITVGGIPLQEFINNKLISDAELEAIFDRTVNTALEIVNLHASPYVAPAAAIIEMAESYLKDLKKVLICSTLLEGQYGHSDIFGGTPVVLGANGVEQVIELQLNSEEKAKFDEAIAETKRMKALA
# Protein kinase 7 (PK7), Plasmodium falciparum 3D7 (PF3D7_0213400), sequence (Q7YTF7 1-343): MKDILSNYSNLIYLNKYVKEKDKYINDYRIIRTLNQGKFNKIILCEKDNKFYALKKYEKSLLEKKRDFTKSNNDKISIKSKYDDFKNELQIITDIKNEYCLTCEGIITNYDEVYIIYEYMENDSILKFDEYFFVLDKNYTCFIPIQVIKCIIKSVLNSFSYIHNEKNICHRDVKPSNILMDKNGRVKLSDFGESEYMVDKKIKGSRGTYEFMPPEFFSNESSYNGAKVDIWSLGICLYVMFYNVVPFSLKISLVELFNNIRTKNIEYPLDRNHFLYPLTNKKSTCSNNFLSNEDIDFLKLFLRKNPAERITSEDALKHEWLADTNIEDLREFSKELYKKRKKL
SMILES,growth inhibition [1],inhibition [2],inhibition [3] [%],growth inhibition [4],outcome [5],outcome [6],outcome [7],outcome [8]
NC(N)=NCCCN(Cc1ccccc1)c1ccccc1,97% (active),-13%,-3,100% (active),inactive,inactive,inactive,inactive
O=C(Nc1ccc(-c2cccc(-c3nc4ccc(C(F)(F)F)cc4[nH]3)c2)cc1)Nc1ccc(F)c(F)c1F,85% (active),58% (active),1,99% (active),inactive,inactive,inactive,inactive
COc1c(C2=CCN(CCCCNC(=O)c3ccc(-c4ccc(C#N)cc4)cc3)CC2)c(C)cc2c1C(C)(C)CCC2(C)C,88% (active),18%,-2,92% (active),inactive,inactive,inactive,inactive
Cc1cc(N[C@@H](Cc2ccccc2)C(=O)Nc2ccccc2)nc(NCCc2ccccc2)n1,87% (active),8%,3,101% (active),inactive,inactive,inactive,inactive
CC(=NN=C(N)N)c1ccc2c(c1)Cc1ccccc1-2,10%,44%,5,101% (active),inactive,inactive,inactive,inactive
C=C(F)c1sc(CNCCCNc2nc3ccccc3[nH]2)c(C)c1Br,23%,15%,3,100% (active),inactive,inactive,inactive,inactive
CCN(Cc1ccccc1)C1CCN(Cc2cc(Br)ccc2O)CC1,97% (active),6%,-1,97% (active),inactive,inactive,inactive,inactive
CC(=O)Nc1ccc(C#Cc2ccc(-c3c(C)[nH]c(C)c(Cl)c3=O)cc2)cc1,78% (active),-3%,-7,90% (active),inactive,inactive,inactive,inactive
Cc1cc(N)ncc1-c1ccc(NC(=O)Nc2cc(C(F)(F)F)ccc2F)cc1,23%,15%,3,100% (active),inactive,inactive,inactive,inactive
CC(=O)c1c(CC(=O)O)c2ccccc2n1O,-1%,16%,-3,98% (active),inactive,inactive,inactive,inactive
N#Cc1ccc(-c2ccc(C(=O)Nc3ccc4c(c3)CCN(C3CCC3)CC4)nc2)cc1,63% (active),21%,0,99% (active),inactive,inactive,inactive,inactive
Cc1cc(C)cc(CC(=O)N2CCC(n3c(C)nc4ccc(C)cc43)CC2)c1,100% (active),52% (active),6,100% (active),inactive,inactive,inactive,inactive
CCCCC(CC)CN1C(=O)C(c2ccccc2)(c2ccccc2)N=C1N (stereo not given),98% (active),32%,4,94% (active),inactive,inactive,inactive,inactive
C(=NNc1cc(-c2ccccc2)nc2ccccc12)c1cccnc1,13%,23%,-1,87% (active),inactive,inactive,inactive,inactive
COc1ccc(Nc2nccc(NCCNC(=O)Nc3cc(C)ccc3C)n2)cc1,-3%,10%,2,85% (active),inactive,inactive,inactive,inactive
CC(C)CNC(=O)c1cncc(-c2ccc(CN(C)C3CCN(C)CC3)cc2)c1,84% (active),15%,-1,101% (active),inactive,inactive,inactive,inactive
COc1ccccc1Cc1nc2ccccc2nc1SCC(=O)Nc1cccc(C(F)(F)F)c1,91% (active),8%,0,97% (active),inactive,inactive,inactive,inactive
CCN(CC)c1ccc(C(c2ccc(N(CC)CC)cc2)c2ccc([N+](=O)[O-])cc2)cc1,63% (active),20%,0,82% (active),inactive,inactive,inactive,inactive
c1cc(CNCCc2ccncc2)cc(-c2ccc(-c3nc4ccccc4[nH]3)s2)c1,97% (active),1%,-3,101% (active),inactive,inactive,inactive,inactive
O=C(NCc1ccc(C(=O)N2CCC(N3CCCCC3)CC2)cc1)c1cc(-c2cccc(C(F)(F)F)c2)ccc1O,58% (active),-3%,1,100% (active),inactive,inactive,inactive,inactive

SMILES,growth inhibition [1],inhibition [2],inhibition [3] [%],growth inhibition [4],outcome [5],outcome [6],outcome [7],outcome [8]
CCC1(CC)C(=O)N=C(N2CCCCC2)N(C)C1=O,66% (active),-4%,1,89% (active),inactive,inactive,inactive,inactive
O=C(/C=C/c1ccc(Cl)c(Cl)c1)NCCCCCN1CCCN(C(=S)Nc2ccc(Cl)cc2)CC1,10%,7%,-3,86% (active),inactive,inactive,inactive,inactive
CC(C)Cc1ccc(N2CCN(CCCCNC(=O)c3ccc(NC(=O)c4cc(C(F)(F)F)cc(C(F)(F)F)c4)cc3)CC2)cc1,100% (active),15%,-3,100% (active),inactive,inactive,inactive,inactive
CC(C)CNCc1cccc(-c2cccc(CN(CCCN3CCN(C)CC3)C(=O)CCC3CCCC3)c2)c1,96% (active),45%,-7,100% (active),inactive,inactive,inactive,inactive
Cc1cccc(CNc2nc(C)cc(N[C@@H](Cc3ccccc3)C(=O)NCCOc3ccccc3)n2)c1,54% (active),28%,1,93% (active),inactive,inactive,inactive,inactive
COc1ccccc1NC(=O)Nc1ccc(-c2ccc(-c3nc4c(C)cccc4[nH]3)s2)cc1,99% (active),71% (active),0,100% (active),inactive,inactive,inactive,inactive
O=C(/C=C/c1ccc(Cl)c(Cl)c1)NCCCCCN1CCCC(CNS(=O)(=O)c2cccc(C(F)(F)F)c2)C1 (stereo not given),0%,73% (active),5,92% (active),inactive,inactive,inactive,inactive
O=C1Nc2cccc3c2C1(CCCCN1CCC(c2c[nH]c4cc(C(F)(F)F)ccc24)CC1)CCC3 (stereo not given),79% (active),99% (active),3,99% (active),inactive,inactive,inactive,inactive
Cc1cc(F)ccc1-c1nc(NCCCNCCc2ccccc2)nc2c1ccc(=O)n2-c1c(F)cccc1F,100% (active),36%,-6,100% (active),inactive,inactive,inactive,inactive
CCc1cn2c3c(cc(C(=O)N[C@@H](Cc4ccccc4)[C@H](O)CNC(C)C)cc13)N(C)S(=O)(=O)C2,98% (active),16%,8,98% (active),inactive,inactive,inactive,inactive
COc1ccc2nc3cc(Cl)ccc3c(NCCCCNc3c4ccc(Cl)cc4nc4ccc(OC)cc34)c2c1,99% (active),20%,6,99% (active),inactive,inactive,inactive,inactive
O=C1C(c2ccccc2)=C(Nc2cccc(OC(F)(F)C(F)F)c2)c2ccccc21,96% (active),-5%,0,96% (active),inactive,inactive,inactive,inactive
Cc1cccc2[nH]c(-c3ccc(-c4ccc(CN5CCCC(N)C5)cc4)s3)nc12 (stereo not given),100% (active),29%,-9,101% (active),inactive,inactive,inactive,inactive
O=C(Nc1ccc(C(=O)Oc2ccc3ccccc3c2)cc1)N[C@@H](Cc1ccc(O)cc1)C(=O)NC1CCN(Cc2ccc(O)cc2)C1 (stereo not given in full),1%,1%,-2,86% (active),inactive,inactive,inactive,inactive
C(=N\Nc1nccc2sc(-c3cccnc3)cc12)/c1ccncc1,94% (active),65% (active),7,101% (active),inactive,inactive,inactive,inactive
CCOc1cc(C)ccc1C1CCN(CCCCNC(=O)c2coc(-c3ccc(Cl)cc3)c2)CC1,30%,34%,-3,92% (active),inactive,inactive,inactive,inactive
COc1ccc2nccc([C@@H](O)CN3CCC(NCc4ccc5scnc5c4)CC3)c2c1,93% (active),17%,-1,101% (active),inactive,inactive,inactive,inactive
NCC1CCCN1Cc1ccc(-c2ccc(-c3nc4ccc(F)cc4[nH]3)cc2)cc1 (stereo not given),100% (active),31%,-3,102% (active),inactive,inactive,inactive,inactive
FC(F)(F)c1ccc2nc(-c3ccc(-c4cccc(CNCC5CCCO5)c4)cc3)[nH]c2c1 (stereo not given),100% (active),36%,-5,101% (active),inactive,inactive,inactive,inactive
N#Cc1ccc(-c2ccc3nc(N4CCCN(C5CCC5)CC4)ccc3c2)cc1,14%,36%,-2,96% (active),inactive,inactive,inactive,inactive
